pPAFAH inh: pPAFAH enzyme inhibitors, primary screen, biochemical, fluorescence polarization, human | Platelet-activating factor acetylhydrolase (Homo sapiens), Q13093 | recombinant pPAFAH, FP-rhodamine probe fluorescence polarization | inhibition, % at 3.39 µM | 1.5% of 330,000 active | AID 463082, 2010;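 active means inhibition above the mean inhibition across the screen plus 3 SD, cut at about 25% in these data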;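 further: inhibitors block binding of the rhodamine activity-based probe so polarization drops; 0% = enzyme with DMSO and 100% = wells lacking pPAFAH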
Fam108B counter: mouse Fam108B serine hydrolase inhibitors, primary screen, counter-screen for RBBP9 inhibitor project, biochemical, fluorescence polarization. inhibition, % at 9.51 µM. recombinant Fam108B, FP-Rh probe fluorescence polarization. AID 1947, 2009. 0.33% of 300,000 active;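 active means inhibition above the screen mean inhibition plus 3 SD, computed separately per campaign, cut at about 18% in these data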;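 further: inhibitors lower polarization as less probe binds the enzyme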
PAFAH1B3 FP inh: PAFAH1B3 enzyme inhibitors, primary screen, biochemical, fluorescence polarization, human; Platelet-activating factor acetylhydrolase IB subunit alpha1 (Homo sapiens), Q15102; recombinant PAFAH1B3, FP-rhodamine probe; inhibition, % at 3.39 µM; 0.28% of 340,000 active;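 active means inhibition above the screen-wide average of all tested compounds plus 3 SD, cut at about 25% in these data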;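 further: 0% = enzyme with DMSO only and 100% = wells lacking PAFAH1B3 protein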
Target sequence (Q15102 whole entry, looked up): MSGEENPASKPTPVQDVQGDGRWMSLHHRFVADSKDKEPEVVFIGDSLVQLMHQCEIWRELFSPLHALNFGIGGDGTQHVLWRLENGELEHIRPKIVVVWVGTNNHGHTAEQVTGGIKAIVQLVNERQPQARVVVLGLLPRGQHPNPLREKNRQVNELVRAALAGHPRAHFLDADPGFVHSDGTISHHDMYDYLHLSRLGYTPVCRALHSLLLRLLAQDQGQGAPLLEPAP
PAFAH2 inh: PAFAH2 enzyme inhibitors, primary screen, biochemical, fluorescence polarization, human; Platelet-activating factor acetylhydrolase 2, cytoplasmic (Homo sapiens), Q99487; recombinant PAFAH2, FP-rhodamine activity probe; inhibition, % at 3.39 µM; 0.99% of 340,000 active; AID 492956, 2010;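 active means inhibition above the mean over all tested compounds plus 3 SD, cut at about 30% in these data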;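 further: inhibitors block probe labeling of enzyme so polarization drops; 0% = enzyme with DMSO and 100% = wells lacking PAFAH2 protein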
PME-1 primary: PME-1 inhibitors via competitive probe labeling, primary screen, biochemical, fluorescence polarization, FP-Rh probe, HTS | Protein phosphatase methylesterase 1 (Homo sapiens), Q9Y570 | recombinant PME-1 | inhibition, % at 5.9 µM | 0.53% of 320,000 active;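 active means inhibition above the campaign mean of all compounds plus 3 SD, cut at about 26% in these data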;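 further: competitive labeling of PME-1 active site by serine hydrolase directed probe; 0% = PME-1 with DMSO and 100% = wells lacking PME-1 enzyme; inhibitors block probe labeling so polarization falls and inhibition rises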
PAFAH1B2 FP inh: PAFAH1B2 enzyme inhibitors, primary screen, biochemical, fluorescence polarization, human | recombinant PAFAH1B2, FP-rhodamine activity probe | Platelet-activating factor acetylhydrolase IB subunit alpha2 (Homo sapiens), P68402 | 1.2% of 340,000 active | inhibition, % at 3.39 µM;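 active means inhibition above the mean of all tested compounds plus 3 SD, cut at about 24% in these data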;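 further: 0% = enzyme with DMSO and 100% = wells lacking PAFAH1B2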
Target sequence (P68402 whole entry, looked up): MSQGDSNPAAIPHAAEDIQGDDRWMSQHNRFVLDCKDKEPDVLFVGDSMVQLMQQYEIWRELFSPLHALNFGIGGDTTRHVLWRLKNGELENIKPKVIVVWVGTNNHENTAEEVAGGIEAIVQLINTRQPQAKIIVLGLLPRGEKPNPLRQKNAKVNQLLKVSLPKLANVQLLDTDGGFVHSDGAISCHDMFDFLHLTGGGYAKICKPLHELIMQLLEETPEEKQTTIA
* hit, by the source's call. Most compounds without a hit are left out; they make up all but 2.8% or so of the library.

What do the screens show for `CCOC(=O)c1c(NC(=O)CN2CCN(C(=O)c3ccco3)CC2)sc2c1CCCC2`?
pPAFAH inh: 34*; Fam108B counter: 5; PAFAH1B3 FP inh: -8; PAFAH2 inh: 6; PME-1 primary: 1; PAFAH1B2 FP inh: 7

Results for COc1ccc(OC)c(Nc2nc(-c3sc(C)nc3C)cs2)c1 ?
pPAFAH inh: 33*; Fam108B counter: 9; PAFAH1B3 FP inh: 5; PAFAH2 inh: 7; PME-1 primary: 22; PAFAH1B2 FP inh: 2

What do the screens show for `O=C1CC(CSc2ccc(Cl)cc2)=NN1`?
pPAFAH inh: 15; Fam108B counter: 1; PME-1 primary: 4

How did N/C(=N\OC(=O)c1ccccc1)c1cccnc1 do in these assays?
pPAFAH inh: -1; Fam108B counter: 1; PAFAH1B3 FP inh: 5; PAFAH2 inh: -2; PME-1 primary: 2; PAFAH1B2 FP inh: -2

How did O=C(Nc1ccc([N+](=O)[O-])cc1)Nc1ccc2[nH]c(=O)[nH]c2c1 do in these assays?
pPAFAH inh: 7; Fam108B counter: 2; PAFAH1B3 FP inh: 1; PAFAH2 inh: -16; PME-1 primary: 30*; PAFAH1B2 FP inh: -5

What do the screens show for `O=C(c1ccc2c(c1)OCO2)C1CCCN(Cc2ccc(OC(F)F)cc2)C1` (stereo not drawn)?
pPAFAH inh: 9; Fam108B counter: 5; PAFAH1B3 FP inh: 0; PAFAH2 inh: -3; PME-1 primary: 3; PAFAH1B2 FP inh: 0

Results for CCN(C[C@H]1N[C@@](Cc2ccccc2)(C(=O)OC)[C@H]2C(=O)N(C)C(=O)[C@@H]12)S(=O)(=O)c1ccc(-c2ccccc2)cc1 ?
pPAFAH inh: 9; PAFAH1B3 FP inh: 7; PAFAH2 inh: -1; PAFAH1B2 FP inh: 8

What do the screens show for `O=C(/C=C/c1ccc(Cl)c(C(F)(F)F)c1)N1CCN(c2ccccn2)CC1`?
pPAFAH inh: 29*; Fam108B counter: -2; PAFAH1B3 FP inh: 3; PAFAH2 inh: 40*; PME-1 primary: -4; PAFAH1B2 FP inh: 2

How did O=C1NC(c2cccc(Br)c2)=N/C1=C\c1ccco1 do in these assays?
pPAFAH inh: 31*; Fam108B counter: 1; PAFAH1B3 FP inh: -2; PAFAH2 inh: 7; PME-1 primary: 6; PAFAH1B2 FP inh: -2

How did CCn1c2ccccc2c2cc(NC(=O)c3coc(=O)c(Br)c3)ccc21 do in these assays?
pPAFAH inh: 10; Fam108B counter: 4; PME-1 primary: 3

Results for CC(=O)Nc1cc(NC(C)=O)c(N=Nc2ccccc2)cc1C ?
pPAFAH inh: 2; Fam108B counter: -3; PAFAH1B3 FP inh: 4; PAFAH2 inh: -1; PME-1 primary: 2; PAFAH1B2 FP inh: 8

Results for N=C1/C(=C/c2ccc(OCc3ccccc3)cc2)C(=O)N=C2SC(CC(=O)N3CCOCC3)=NN12 ?
pPAFAH inh: 9; Fam108B counter: -2; PAFAH1B3 FP inh: -2; PAFAH2 inh: -2; PME-1 primary: 3; PAFAH1B2 FP inh: 28*

How did O=C(Nc1ccc(F)cc1F)c1cc(-c2ccc3c(c2)OCO3)on1 do in these assays?
pPAFAH inh: 2; Fam108B counter: -2; PAFAH1B3 FP inh: 0; PAFAH2 inh: -2; PME-1 primary: -2; PAFAH1B2 FP inh: -1

Results for CCOc1ccc(/C=C/C(=O)OCC(=O)Nc2cccc(S(=O)(=O)N3CCCC3)c2)cc1 ?
pPAFAH inh: -3; PAFAH1B3 FP inh: -5; PAFAH2 inh: 25; PME-1 primary: -25; PAFAH1B2 FP inh: -2

Results for CN(C(=O)COC(=O)c1ccc2[nH]c3c(c2c1)CCCC3)C1CCS(=O)(=O)C1 (stereo not drawn) ?
pPAFAH inh: 1; Fam108B counter: 4; PAFAH1B3 FP inh: 1; PAFAH2 inh: 0; PME-1 primary: -5; PAFAH1B2 FP inh: 1

How did CNc1ccccc1C(C)(C)c1cn(-c2ccc([N+](=O)[O-])cc2)nn1 do in these assays?
pPAFAH inh: -5; Fam108B counter: -3; PAFAH1B3 FP inh: -10; PAFAH2 inh: -11; PME-1 primary: 6; PAFAH1B2 FP inh: 4

How did N=C(N)c1ccc(N=Nc2c(O)ccc3c2[nH]c2ccccc23)cc1 do in these assays?
PAFAH1B3 FP inh: 9; PAFAH2 inh: 10; PAFAH1B2 FP inh: 31*

Compound activity as filed in PubChem BioAssay.
